# Bioassay records deposited in PubChem by National Center for Advancing Translational Sciences (NCATS).
# TDP1 cell CPT = DT40-hTDP1 cell growth loss with CPT; Potency, µM (top dose mostly 46.2 µM), most hits filed as inhibitors; AID 686979; 12% of 420,000 active; chicken DT40 Tdp1-/-;hTDP1 cells + 20 nM CPT, ATP luminescence, 48 h; also: nearly all actives have a fitted effect of over 55% in size
#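 Chicken DT40 Tdp1-/- cells stably complemented with human TDP1 were seeded at 400 cells/well in medium containing 20 nM camptothecin, exposed to pin-transferred compounds, and grown at 37 °C for at least 48 hr. Viability was read as ATP luminescence.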
# HT1080-NT tox = kills 2HG-producing HT-1080-NT fibrosarcoma cells. HT-1080-NT fibrosarcoma viability, CellTiter-Glo ATP luminescence, 48 h. Potency, µM (highest dose often 46.1 µM), hits mostly cytotoxic. 1.6% of 360,000 active;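 also: NT is the 2HG producing partner of a matched IDH1 knockdown line; nearly all actives have a fitted effect of over 55% in size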
#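 Read-out is CellTiter-Glo luminescence after 10 minutes at room temperature, following 48 hours' compound treatment of HT-1080-NT cells (750 cells/well, RPMI, 5% FBS, 37 degrees C).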
# IL-1B inflam inh = inflammasome signaling inhibition, IL-1 beta readout; THP-1 LPS/ATP IL-1B secretion, AlphaLISA, 16 h; stronger effect = lower value; activity change, % at 57.5 µM; 4.7% of 360,000 active; in the data active = activity change below about -50%; inconclusive = mostly about -30% to -49%
#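 Secreted IL-1B measured by AlphaLISA bead assay after 16 h compound exposure of THP-1 cells; compounds (final up to 57.5 uM) added 1 h before LPS (250 ng/mL) and ATP (1.25 mM) stimulation; lower signal means less secretion.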
# ELG1 DNA repair = ELG1-dependent DNA repair inhibition; Potency, µM (series often up to 46.1 µM), usual class: inhibitors; HEK293T ELG1-luciferase reporter, luminescence, 16 h; DNA damage induced by 5-fluorouridine; 2.3% of 330,000 active; AID 504467; also: nearly all actives have a fitted effect of over 55% in size
#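 In this reporter screen, reduction of luminescence relative to DMSO vehicle indicated activity. Compounds and 5-fluorouridine were added together to 2,000 cells per well, incubated for 16 hr at 37 °C, then developed with ONE-Glo.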
# HT1080 IDH1KD tx = kills HT-1080 cells with IDH1 knockdown. HT-1080 IDH1 knockdown viability, ATP luminescence, 48 h. Potency, µM (titrated, usually from 46.1 µM), most hits filed as cytotoxic. 2% of 360,000 active. AID 686971
#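 Assay cells: HT-1080 with IDH1 knockdown, 750 per well, RPMI/5% FBS. Exposure: 48 h at 37 °C following 2 h pre-incubation. Read: CellTiter-Glo luminescence; fitted concentration-response, curve class assigned.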
# DT40 TDP1 no CPT = qHTS for Inhibitors of human tyrosyl-DNA phosphodiesterase 1 (TDP1): qHTS in cells in absence of CPT | DT40 Tdp1-/- hTDP1 cells, no CPT, ATP luminescence, 48 h | Potency, µM (titrated, usually from 46.2 µM), hits mostly inhibitors | 15% of 420,000 active | AID 686978, 2013; also: nearly all actives have a fitted effect of over 55% in size
#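 A cellular qHTS used chicken DT40 cells lacking endogenous Tdp1 but carrying stably transfected human TDP1. Compounds were applied without camptothecin, and cell growth kinetics were judged by ATP-dependent luminescence after ≥48 hr.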
# A number is an active result; – = inactive; ? = inconclusive; · = not tested or not shown; [ ] = another dose, or the depositor's remark. This is a sample that favours compounds with a hit; in the whole collection about 19% have one here. Unless noted, calls follow the shape of the dose curve; as a rule, active = well fitted curve in the direction sought with a large enough effect; inconclusive = small, poorly fitted or top-dose-only effect, or another doubt; inactive = no such curve, though single readings can be large; an effect the other way counts as inactive or inconclusive.
SMILES,TDP1 cell CPT,HT1080-NT tox,IL-1B inflam inh,ELG1 DNA repair,HT1080 IDH1KD tx,DT40 TDP1 no CPT
CCOc1ccc(NC(=O)CN2C(=O)C(c3ccccc3)=NC23CCC(C)CC3)cc1 (stereo not drawn),16.4µM,·,·,·,·,16.4µM
Cc1ccc(S(=O)(=O)Nc2cccc(C(=O)NC3CCN(Cc4ccccc4)CC3)c2)cc1F,?,–,-66,–,–,16µM
COC(=O)C1(C)NC(c2cccc(C)c2)C2C(=O)N(c3ccccc3)C(=O)C21 (stereo not drawn),–,–,–,·,–,–
COC(=O)C1=C(C)N(Cc2ccccc2)C(=NCC(C)C)N[C@H]1c1ccccc1,4.11µM,–,?,?,?,4.11µM
O=C(O)/C=C\C(=O)Nc1ccccc1C#Cc1ccc(Br)cc1,?,?,-98,?,?,?
O=C(NCc1ccccc1)c1cc(-c2ccncc2)nc2ccccc12,?,–,–,–,–,?
Cc1ccc(C)c(NC(=O)C(=O)NCCc2csc(-c3ccc(C(F)(F)F)cc3)n2)c1,–,·,·,·,·,?
CCc1nc2ccc(C(=O)NC3CCN(Cc4ccccc4)CC3)cn2c1N(C)Cc1cccs1,?,?,-52,·,?,16µM
Cn1c(Cc2cccs2)nnc1SCC(=O)Nc1ccc(C(N)=O)cc1,–,–,–,–,–,–
Cc1ccc(-c2onc3ccc(C4(C)OCCO4)cc23)cc1,–,–,–,–,–,?
N#Cc1ccc(-c2ccc(OCC(=O)Nc3cccnc3)cc2)cc1,?,?,-52.1,14.6µM,?,?
Cc1ccc(N2CC(c3nnc(NC(=O)c4ccco4)s3)CC2=O)cc1C (stereo not drawn),?,·,·,·,·,–
Cc1ccc2c(c1)c1c(c(=O)n(-c3cccc(Cl)c3)c(=O)n1CC(=O)N1CCCC1)n2C,?,·,·,·,·,–
COc1ccc2c(c1)CC/C(=C/c1cc(OC)c(OC)c(OC)c1)C2=O,?,–,-85.2,18.3µM,–,14.6µM
Cc1cccc2cc(CN(CC3CCCO3)C(=O)c3ccco3)c(=O)[nH]c12 (stereo not drawn),–,–,–,–,–,–
O=C1NC(c2ccccc2)=C(c2ccc3ccccc3n2)C(c2ccccc2)N1 (stereo not drawn),?,–,–,–,–,25.9µM
CCN(CC)S(=O)(=O)c1ccc(Cl)c(NC(=O)COc2ccc(OC)cc2)c1,–,–,–,–,–,–
COC(=O)CN1C(=O)C(C)(C)c2cc(S(=O)(=O)Nc3ccc(Br)cc3F)ccc21,–,·,·,·,·,–
CNc1nc(-c2ccccc2)nnc1C(F)(F)F,–,–,–,–,–,–
CCOC(=O)C1CCN(C(=O)CSc2n[nH]c(-c3ccc(F)cc3)n2)CC1,–,·,·,·,·,–
Cc1cc(=O)oc2cc(NC(=O)c3cccc(S(C)(=O)=O)c3)ccc12,–,–,-52.5,?,–,?
NC1CCc2ccc([N+](=O)[O-])cc21 (stereo not drawn),–,·,·,·,·,?
O=C(CCN1C(=O)/C(=C\c2ccc(F)cc2)SC1=S)Nc1ccccc1,–,–,–,–,–,–
Cc1ncc2c(c1CNC(=O)/C=C/c1cccs1)CCN(C(=O)C1CCCO1)C2 (stereo not drawn),–[9.04 µM],·,·,·,·,–
COc1ccccc1CNS(=O)(=O)c1ccc(-n2cccn2)cc1,26µM,–,–,–,–,?
SMILES,TDP1 cell CPT,HT1080-NT tox,IL-1B inflam inh,ELG1 DNA repair,HT1080 IDH1KD tx,DT40 TDP1 no CPT
COc1ccc(-c2csc(Nc3ccc(Oc4ccccc4)cc3)n2)cc1,18.4µM,?,–,·,13µM,16.4µM
O=C(Nc1ccccc1)Nc1ccc(NC(=O)c2ccccc2O)cc1,–,–,?,–,–,–
COc1cc(-c2noc(C)c2C(=O)NCCO)cc(OC)c1OC,–,–,–,–,–,–
CCN(CC)c1ccc(/C=C/c2cc(Cl)nc3ccccc23)cc1,?,·,·,·,·,16µM
Cc1ccc(S(=O)(=O)NCC(c2cccnc2)N2CCN(Cc3ccccc3)CC2)cc1 (stereo not drawn),–,–,–,–,–,–
COc1cccc(C(C(=O)NCC2CCCO2)N(C(=O)Cn2nnc3ccccc32)c2ccc(NC(C)=O)cc2)c1 (stereo not drawn),–,–,-63,–,–,–
CC1CCCC(NC(=O)COC(=O)c2n[nH]c3ccccc23)C1C (stereo not drawn),?,–,–,?,–,?
Cc1noc(C)c1C(=O)N1CCC2(CC1)CN(Cc1cc(C(F)(F)F)cc(C(F)(F)F)c1)C2,–,·,·,·,·,–
Cc1cc(C(=O)COC(=O)c2cccc(S(=O)(=O)N(C)C)c2)c(C)n1CC1CCCO1 (stereo not drawn),16µM,–,–,?,–,?
Cc1ccc(N2C(=O)N(CC(=O)C(C)(C)C)c3ccccc3S2(=O)=O)cc1,·,·,·,–,·,·
CC(C)N(Cc1ccccc1)C(=O)C1CCCN(c2ncnc3c2nc2n3CCCCC2)C1 (stereo not drawn),?,–,–,–,–,18.4µM
O=C(COC(=O)C12CC3CC(CC(Cl)(C3)C1)C2)Nc1ccccc1,–,–,–,–,–,–
Cc1cccc(NC(=S)NNC(=S)NCc2ccccc2)c1,–,–,–,–,?,–
COc1ccc(-c2csc3ncnc(N4CCN(c5ccccc5Cl)CC4)c23)cc1,?,–,–,13µM,?,?
CSc1nc(-c2ccc(Cl)cc2)nn1C(=O)c1ccccc1,?,–,–,?,–,–
Cc1cccc2cc(CN(CC3CCCO3)C(=S)Nc3ccccc3)c(=O)[nH]c12 (stereo not drawn),–,–,–,16µM,–,?
CS(=O)c1ccccc1-c1nc(-c2cccc(Cl)c2)no1 (stereo not drawn),?,–,–,–,–,16µM
Cc1ccc2c(c1)N(Cc1cccc(C#N)c1)C=NS2(=O)=O,–,–,–,–,–,?
Cc1nc(N2CCN(S(=O)(=O)c3cccs3)CC2)c2c(-c3ccccc3)c(C)sc2n1,?,–,–,·,–,13µM
COc1cccc(C2C(C(=O)c3ccc(C)o3)=C(O)C(=O)N2c2cc(C)on2)c1 (stereo not drawn),23µM,–,–,–,–,?
COCCN(C(=O)COC(=O)/C=C/c1cccs1)c1c(N)n(Cc2ccccc2)c(=O)[nH]c1=O,–,–,–,–,–,–
CC(=O)Nc1ccc(S(=O)(=O)N2CCCC2)cc1,?,–,–,–,–,–
NC1=CC(=O)C(=O)c2ccccc21,23µM,–,?,·,–,16µM
COc1cc2c(cc1OC(C)=O)CCCCC2=O,–,–,–,·,–,–
CCCCOP(=O)(OCCCC)C(Nc1ccccc1)c1ccc2c(c1)OCO2 (stereo not drawn),?,–,–,?,–,13µM
